# Paper PMC7862700, “An all-to-all approach to the identification of sequence-specific readers for epigenetic DNA modifications on cytosine”
# Columns and labels:
# Test in all cases: DAPPL (digital affinity profiling via proximity ligation, sequencing); 10 mM Tris-HCl pH 7.5, 50 mM NaCl, 1 mM DTT, 4% glycerol, room temperature, 30 min; GST-TFs on glutathione beads, 16-mer random dsDNA library, 0.1% formaldehyde crosslink after washing; high values mean tight binding
# FLI1 = target: T1, FLI1 (Homo sapiens, UniProt Q01543 1-452); details: protein: recombinant; tags: N-terminal GST; dsDNA, one strand shown
# T1 sequence: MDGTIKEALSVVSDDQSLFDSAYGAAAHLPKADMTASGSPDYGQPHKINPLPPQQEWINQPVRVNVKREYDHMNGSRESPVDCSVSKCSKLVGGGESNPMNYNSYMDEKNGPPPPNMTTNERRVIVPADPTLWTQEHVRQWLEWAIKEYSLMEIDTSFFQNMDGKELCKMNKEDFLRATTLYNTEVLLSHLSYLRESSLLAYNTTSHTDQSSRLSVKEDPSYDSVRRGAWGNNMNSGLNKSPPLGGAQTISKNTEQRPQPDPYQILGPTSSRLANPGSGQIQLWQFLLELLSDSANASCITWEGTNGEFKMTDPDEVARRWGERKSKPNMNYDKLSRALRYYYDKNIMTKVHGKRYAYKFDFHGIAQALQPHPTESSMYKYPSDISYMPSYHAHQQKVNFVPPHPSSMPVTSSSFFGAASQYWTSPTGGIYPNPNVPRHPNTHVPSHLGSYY
# Outline: (§1)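 Human transcription factors fused to GST were expressed in yeast, captured on glutathione beads, given DNA barcodes and pooled with a GST-only negative control. Pools were incubated with 200 nmole of a 16-mer random double-stranded DNA library in Tris/NaCl/DTT/glycerol buffer at room temperature for 30 min. They were then washed, crosslinked with 0.1% formaldehyde, proximity-ligated (BsaI/T4 ligase, 1 h, 37 °C), PCR-amplified and sequenced on an Illumina NextSeq500. Binding signal is each 6-mer's read frequency for a factor divided by its frequency for the GST control.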
# ELK1 = target: T2, ELK1 (Homo sapiens, UniProt P19419 1-428); details: protein: recombinant; tags: N-terminal GST; dsDNA, one strand shown
# T2 sequence: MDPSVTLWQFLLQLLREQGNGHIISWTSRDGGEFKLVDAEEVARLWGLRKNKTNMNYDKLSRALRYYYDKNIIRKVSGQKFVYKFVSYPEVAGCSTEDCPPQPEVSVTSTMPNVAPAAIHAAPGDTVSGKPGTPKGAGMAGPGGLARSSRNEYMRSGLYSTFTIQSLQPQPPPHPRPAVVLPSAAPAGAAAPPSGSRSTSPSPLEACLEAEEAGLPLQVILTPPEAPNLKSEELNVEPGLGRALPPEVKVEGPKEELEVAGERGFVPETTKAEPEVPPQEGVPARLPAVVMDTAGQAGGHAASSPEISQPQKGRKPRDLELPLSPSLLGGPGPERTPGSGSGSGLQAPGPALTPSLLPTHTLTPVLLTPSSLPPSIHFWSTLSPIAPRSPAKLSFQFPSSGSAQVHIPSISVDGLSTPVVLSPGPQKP
# Outline: as §1
# GABPA = target: T3, GABPA (Homo sapiens, UniProt Q06546 1-454); details: protein: recombinant; tags: N-terminal GST; dsDNA, one strand shown
# T3 sequence: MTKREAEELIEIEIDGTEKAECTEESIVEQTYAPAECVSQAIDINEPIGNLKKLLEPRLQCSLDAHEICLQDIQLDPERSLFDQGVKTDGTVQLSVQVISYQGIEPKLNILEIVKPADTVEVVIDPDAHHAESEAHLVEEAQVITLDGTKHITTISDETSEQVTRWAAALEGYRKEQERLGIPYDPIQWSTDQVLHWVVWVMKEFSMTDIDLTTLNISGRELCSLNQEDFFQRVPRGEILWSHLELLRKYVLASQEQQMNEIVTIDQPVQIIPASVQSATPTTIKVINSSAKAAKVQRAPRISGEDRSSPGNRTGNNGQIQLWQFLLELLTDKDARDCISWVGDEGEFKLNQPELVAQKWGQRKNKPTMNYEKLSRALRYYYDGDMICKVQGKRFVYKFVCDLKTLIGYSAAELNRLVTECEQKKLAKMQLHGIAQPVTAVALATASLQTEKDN
# Outline: as §1
# ERG = target: T4, ERG (Homo sapiens, UniProt P11308 1-479); details: protein: recombinant; tags: N-terminal GST; dsDNA, one strand shown
# T4 sequence: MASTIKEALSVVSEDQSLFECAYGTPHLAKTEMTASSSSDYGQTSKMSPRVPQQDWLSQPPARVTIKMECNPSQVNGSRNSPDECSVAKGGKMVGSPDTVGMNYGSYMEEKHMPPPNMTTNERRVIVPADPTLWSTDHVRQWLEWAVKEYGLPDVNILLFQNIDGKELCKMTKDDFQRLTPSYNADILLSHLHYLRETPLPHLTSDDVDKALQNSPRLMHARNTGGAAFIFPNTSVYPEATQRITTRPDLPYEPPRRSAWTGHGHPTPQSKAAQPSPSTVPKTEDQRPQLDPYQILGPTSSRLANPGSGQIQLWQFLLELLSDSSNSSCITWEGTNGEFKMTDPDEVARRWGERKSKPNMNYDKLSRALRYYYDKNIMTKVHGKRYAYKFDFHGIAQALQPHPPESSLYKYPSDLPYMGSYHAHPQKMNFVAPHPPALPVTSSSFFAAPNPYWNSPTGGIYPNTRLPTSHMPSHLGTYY
# Outline: as §1
# ELF1 = ELF1 (Homo sapiens, UniProt P32519 1-619); details: protein: recombinant; tags: N-terminal GST; dsDNA, one strand shown
# Outline: as §1
# EHF = target: T5, EHF (Homo sapiens, UniProt Q9NZC4 1-300); details: protein: recombinant; tags: N-terminal GST; dsDNA, one strand shown
# T5 sequence: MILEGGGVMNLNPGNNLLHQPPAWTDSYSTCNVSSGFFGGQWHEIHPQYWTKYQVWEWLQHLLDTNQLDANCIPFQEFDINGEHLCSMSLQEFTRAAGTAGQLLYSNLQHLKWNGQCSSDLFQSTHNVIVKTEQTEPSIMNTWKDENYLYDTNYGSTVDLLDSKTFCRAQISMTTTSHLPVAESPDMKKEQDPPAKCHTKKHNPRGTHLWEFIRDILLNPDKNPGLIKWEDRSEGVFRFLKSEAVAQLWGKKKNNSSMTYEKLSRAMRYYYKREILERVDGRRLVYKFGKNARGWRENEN
# Outline: as §1
# SPI1 = SPI1 (Homo sapiens, UniProt P17947 1-270); details: protein: recombinant; tags: N-terminal GST; dsDNA, one strand shown
# Outline: as §1
# SPIB = SPIB (Homo sapiens, UniProt Q01892 1-262); details: protein: recombinant; tags: N-terminal GST; dsDNA, one strand shown
# Outline: as §1
# ELK3 = target: T6, ELK3 (Homo sapiens, UniProt P41970 1-407); details: protein: recombinant; tags: N-terminal GST; dsDNA, one strand shown
# T6 sequence: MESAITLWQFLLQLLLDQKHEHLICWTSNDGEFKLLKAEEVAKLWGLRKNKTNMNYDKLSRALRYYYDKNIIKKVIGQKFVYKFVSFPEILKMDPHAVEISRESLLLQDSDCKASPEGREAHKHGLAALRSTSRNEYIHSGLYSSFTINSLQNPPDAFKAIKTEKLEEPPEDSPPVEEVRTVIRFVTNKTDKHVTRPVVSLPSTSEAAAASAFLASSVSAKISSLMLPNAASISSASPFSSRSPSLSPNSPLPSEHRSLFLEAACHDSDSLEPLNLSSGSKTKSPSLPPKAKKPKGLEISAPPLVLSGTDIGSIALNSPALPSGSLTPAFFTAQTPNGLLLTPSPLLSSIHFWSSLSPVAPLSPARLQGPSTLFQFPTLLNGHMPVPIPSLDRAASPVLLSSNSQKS
# Outline: as §1
# FEV = target: T7, FEV (Homo sapiens, UniProt Q99581 1-238); details: protein: recombinant; tags: N-terminal GST; dsDNA, one strand shown
# T7 sequence: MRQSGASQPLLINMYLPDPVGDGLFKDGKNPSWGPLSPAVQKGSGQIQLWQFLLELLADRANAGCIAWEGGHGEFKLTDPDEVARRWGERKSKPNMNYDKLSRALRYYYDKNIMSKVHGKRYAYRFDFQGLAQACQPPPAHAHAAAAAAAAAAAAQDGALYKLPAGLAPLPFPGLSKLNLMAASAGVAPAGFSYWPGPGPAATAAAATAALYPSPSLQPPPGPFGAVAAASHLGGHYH
# Outline: as §1
# ETV5 = ETV5 (Homo sapiens, UniProt P41161 1-510); details: protein: recombinant; tags: N-terminal GST; dsDNA, one strand shown
# Outline: as §1
# HSF1 = HSF1 (Homo sapiens, UniProt Q00613 1-529); details: protein: recombinant; tags: N-terminal GST; chain copies: 3; dsDNA, one strand shown
# Outline: as §1
# SPIC = target: T8, SPIC (Homo sapiens, UniProt Q8N5J4 1-248); details: protein: recombinant; tags: N-terminal GST; dsDNA, one strand shown
# T8 sequence: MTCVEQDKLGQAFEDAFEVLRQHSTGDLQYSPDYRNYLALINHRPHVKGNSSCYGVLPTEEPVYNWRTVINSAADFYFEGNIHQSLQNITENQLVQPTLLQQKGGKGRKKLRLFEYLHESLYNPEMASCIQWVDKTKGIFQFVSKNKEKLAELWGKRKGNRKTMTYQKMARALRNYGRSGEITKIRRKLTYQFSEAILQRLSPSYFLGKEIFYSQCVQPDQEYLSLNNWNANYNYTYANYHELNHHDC
# Outline: as §1
# ELF4 = ELF4 (Homo sapiens, UniProt Q99607 1-663); details: protein: recombinant; tags: N-terminal GST; dsDNA, one strand shown
# Outline: as §1
# ELK4 = target: T9, ELK4 (Homo sapiens, UniProt P28324-2 1-405); details: protein: recombinant; tags: N-terminal GST; dsDNA, one strand shown
# T9 sequence: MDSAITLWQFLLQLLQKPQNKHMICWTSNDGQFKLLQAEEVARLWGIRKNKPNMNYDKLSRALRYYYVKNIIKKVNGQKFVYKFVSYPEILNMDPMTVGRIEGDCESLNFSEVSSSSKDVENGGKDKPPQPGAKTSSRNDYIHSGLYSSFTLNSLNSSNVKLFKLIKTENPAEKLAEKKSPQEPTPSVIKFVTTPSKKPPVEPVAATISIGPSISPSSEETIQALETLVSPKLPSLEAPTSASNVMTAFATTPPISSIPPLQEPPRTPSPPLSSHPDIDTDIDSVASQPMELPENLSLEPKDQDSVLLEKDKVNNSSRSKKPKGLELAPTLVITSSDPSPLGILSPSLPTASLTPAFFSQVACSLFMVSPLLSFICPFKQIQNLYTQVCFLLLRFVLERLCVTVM
# Outline: as §1
# ETV2 = target: T10, ETV2 (Homo sapiens, UniProt O00321 1-342); details: protein: recombinant; tags: N-terminal GST; dsDNA, one strand shown
# T10 sequence: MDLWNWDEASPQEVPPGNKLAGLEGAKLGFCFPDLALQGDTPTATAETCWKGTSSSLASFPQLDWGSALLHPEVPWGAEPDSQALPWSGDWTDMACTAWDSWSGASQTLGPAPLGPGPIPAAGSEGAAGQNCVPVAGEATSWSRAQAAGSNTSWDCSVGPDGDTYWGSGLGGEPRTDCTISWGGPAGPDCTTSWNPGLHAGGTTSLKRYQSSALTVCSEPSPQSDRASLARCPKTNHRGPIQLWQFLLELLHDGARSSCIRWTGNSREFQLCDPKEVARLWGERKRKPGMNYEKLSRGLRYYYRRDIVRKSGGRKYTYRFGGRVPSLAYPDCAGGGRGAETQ
# Outline: as §1
# ELF3 = target: T11, ELF3 (Homo sapiens, UniProt P78545 1-371); details: protein: recombinant; tags: N-terminal GST; dsDNA, one strand shown
# T11 sequence: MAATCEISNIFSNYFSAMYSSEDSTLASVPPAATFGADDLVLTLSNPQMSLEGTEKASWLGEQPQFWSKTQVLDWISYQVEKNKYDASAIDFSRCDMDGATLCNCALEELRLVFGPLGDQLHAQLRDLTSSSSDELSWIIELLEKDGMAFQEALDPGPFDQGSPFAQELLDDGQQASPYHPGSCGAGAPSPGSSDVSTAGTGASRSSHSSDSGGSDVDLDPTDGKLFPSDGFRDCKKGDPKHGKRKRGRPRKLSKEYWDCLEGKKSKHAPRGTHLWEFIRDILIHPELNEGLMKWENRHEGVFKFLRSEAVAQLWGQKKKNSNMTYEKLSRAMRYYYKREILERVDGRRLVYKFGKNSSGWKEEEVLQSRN
# Outline: as §1
# CRX = CRX (Homo sapiens, UniProt O43186 1-299); details: protein: recombinant; tags: N-terminal GST; dsDNA, one strand shown
# Outline: as §1
# ETV1 = ETV1 (Homo sapiens, UniProt P50549 1-477); details: protein: recombinant; tags: N-terminal GST; dsDNA, one strand shown
# Outline: as §1
# ELF4, sequence (Q99607 whole entry): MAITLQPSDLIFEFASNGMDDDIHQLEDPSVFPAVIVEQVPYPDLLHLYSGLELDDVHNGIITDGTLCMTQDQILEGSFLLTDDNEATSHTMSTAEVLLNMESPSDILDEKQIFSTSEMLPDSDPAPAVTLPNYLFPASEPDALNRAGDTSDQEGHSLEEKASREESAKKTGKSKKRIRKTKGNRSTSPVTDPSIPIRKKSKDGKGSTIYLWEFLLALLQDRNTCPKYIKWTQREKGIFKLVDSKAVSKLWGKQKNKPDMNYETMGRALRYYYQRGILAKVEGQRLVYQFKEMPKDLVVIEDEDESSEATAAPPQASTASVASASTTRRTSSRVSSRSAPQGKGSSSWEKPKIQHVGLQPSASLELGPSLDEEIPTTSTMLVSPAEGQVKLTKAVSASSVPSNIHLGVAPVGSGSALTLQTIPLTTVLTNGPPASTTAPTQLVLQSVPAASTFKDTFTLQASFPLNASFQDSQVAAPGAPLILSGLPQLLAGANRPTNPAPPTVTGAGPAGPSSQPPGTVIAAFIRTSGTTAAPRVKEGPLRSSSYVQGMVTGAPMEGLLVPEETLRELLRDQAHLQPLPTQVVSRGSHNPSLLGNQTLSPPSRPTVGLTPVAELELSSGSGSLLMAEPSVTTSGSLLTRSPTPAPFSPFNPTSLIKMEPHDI
# ETV5, sequence (P41161 whole entry): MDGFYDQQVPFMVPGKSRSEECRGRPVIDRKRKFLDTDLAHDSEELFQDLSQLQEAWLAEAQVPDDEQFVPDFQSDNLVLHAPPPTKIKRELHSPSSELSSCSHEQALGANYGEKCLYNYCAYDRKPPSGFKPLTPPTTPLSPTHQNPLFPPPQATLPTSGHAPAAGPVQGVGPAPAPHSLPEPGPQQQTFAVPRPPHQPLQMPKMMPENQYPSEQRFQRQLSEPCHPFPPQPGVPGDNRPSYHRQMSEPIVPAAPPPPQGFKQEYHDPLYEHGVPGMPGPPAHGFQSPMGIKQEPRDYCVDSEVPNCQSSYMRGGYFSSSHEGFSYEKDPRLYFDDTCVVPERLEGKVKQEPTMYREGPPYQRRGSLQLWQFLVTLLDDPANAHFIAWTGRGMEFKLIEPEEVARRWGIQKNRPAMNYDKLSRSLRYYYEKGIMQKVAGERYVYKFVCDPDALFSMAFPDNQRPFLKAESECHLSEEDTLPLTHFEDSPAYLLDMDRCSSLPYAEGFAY
# CRX, sequence (O43186 whole entry): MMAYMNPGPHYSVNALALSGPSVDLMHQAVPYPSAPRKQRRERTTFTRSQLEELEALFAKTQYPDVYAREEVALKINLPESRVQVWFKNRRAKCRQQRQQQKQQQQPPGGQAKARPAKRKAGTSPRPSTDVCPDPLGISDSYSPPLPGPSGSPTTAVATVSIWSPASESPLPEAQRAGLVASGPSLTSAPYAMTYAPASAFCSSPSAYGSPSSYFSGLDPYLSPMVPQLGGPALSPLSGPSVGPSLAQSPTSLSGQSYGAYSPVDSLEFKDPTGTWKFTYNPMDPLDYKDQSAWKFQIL
# SPIB, sequence (Q01892 whole entry): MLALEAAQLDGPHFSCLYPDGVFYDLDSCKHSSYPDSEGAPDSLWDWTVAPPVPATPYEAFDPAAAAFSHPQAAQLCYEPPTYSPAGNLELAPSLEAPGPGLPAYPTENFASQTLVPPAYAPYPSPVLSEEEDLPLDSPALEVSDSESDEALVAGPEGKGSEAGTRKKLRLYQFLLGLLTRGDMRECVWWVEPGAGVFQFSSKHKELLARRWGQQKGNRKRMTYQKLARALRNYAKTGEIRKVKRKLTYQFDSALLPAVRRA
# HSF1, sequence (Q00613 whole entry): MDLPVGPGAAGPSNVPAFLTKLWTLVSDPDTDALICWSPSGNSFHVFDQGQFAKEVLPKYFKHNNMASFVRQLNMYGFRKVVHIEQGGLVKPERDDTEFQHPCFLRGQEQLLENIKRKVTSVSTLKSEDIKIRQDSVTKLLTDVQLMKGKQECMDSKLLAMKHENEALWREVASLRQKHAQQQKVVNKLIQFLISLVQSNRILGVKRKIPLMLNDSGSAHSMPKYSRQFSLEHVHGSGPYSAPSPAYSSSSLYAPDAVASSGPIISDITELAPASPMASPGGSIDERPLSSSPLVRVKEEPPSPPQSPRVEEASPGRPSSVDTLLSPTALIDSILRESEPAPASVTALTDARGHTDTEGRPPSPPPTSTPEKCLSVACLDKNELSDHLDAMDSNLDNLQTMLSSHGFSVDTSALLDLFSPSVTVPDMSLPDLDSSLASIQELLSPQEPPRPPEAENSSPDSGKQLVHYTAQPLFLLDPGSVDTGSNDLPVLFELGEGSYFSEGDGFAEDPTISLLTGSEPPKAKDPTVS
# ELF1, sequence (P32519 whole entry): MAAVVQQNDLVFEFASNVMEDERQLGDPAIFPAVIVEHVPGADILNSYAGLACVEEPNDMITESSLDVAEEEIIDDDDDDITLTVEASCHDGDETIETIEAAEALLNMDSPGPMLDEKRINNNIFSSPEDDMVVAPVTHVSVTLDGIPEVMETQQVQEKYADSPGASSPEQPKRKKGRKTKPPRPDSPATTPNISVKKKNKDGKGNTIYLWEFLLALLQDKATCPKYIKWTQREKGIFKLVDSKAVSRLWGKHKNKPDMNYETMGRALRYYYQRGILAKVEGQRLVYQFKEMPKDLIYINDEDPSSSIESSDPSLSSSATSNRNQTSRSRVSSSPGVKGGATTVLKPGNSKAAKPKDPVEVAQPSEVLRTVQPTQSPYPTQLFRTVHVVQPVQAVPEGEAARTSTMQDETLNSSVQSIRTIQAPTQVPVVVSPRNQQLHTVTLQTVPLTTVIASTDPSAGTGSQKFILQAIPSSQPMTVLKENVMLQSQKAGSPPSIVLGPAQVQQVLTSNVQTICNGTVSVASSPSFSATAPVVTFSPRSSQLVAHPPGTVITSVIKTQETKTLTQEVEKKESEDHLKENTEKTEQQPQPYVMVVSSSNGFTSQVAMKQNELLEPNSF
# ETV1, sequence (P50549 whole entry): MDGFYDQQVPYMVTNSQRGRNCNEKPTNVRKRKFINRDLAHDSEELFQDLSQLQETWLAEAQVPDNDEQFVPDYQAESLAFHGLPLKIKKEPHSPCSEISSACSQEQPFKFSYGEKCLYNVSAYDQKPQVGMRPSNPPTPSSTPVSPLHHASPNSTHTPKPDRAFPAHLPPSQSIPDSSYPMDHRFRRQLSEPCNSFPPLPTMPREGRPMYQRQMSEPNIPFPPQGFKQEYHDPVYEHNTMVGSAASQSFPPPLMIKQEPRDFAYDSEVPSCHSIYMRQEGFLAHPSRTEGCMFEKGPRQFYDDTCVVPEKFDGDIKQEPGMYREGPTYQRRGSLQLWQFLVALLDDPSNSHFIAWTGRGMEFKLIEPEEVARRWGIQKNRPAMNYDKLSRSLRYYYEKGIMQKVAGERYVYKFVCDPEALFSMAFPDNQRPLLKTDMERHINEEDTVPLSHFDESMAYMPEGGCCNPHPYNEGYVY
sequence,measurement,setting,value
TTAACG,binding signal,FLI1,"1.12 fold enrichment (6-mer frequency, TF over GST control)"
same,binding signal,ELK1,"1.17 fold enrichment (6-mer frequency, TF over GST control)"
same,binding signal,GABPA,"1.21 fold enrichment (6-mer frequency, TF over GST control)"
same,binding signal,ERG,"1.17 fold enrichment (6-mer frequency, TF over GST control)"
same,binding signal,ELF1,"1.23 fold enrichment (6-mer frequency, TF over GST control)"
same,binding signal,EHF,"1.15 fold enrichment (6-mer frequency, TF over GST control)"
same,binding signal,SPI1,"1.26 fold enrichment (6-mer frequency, TF over GST control)"
same,binding signal,SPIB,"1.26 fold enrichment (6-mer frequency, TF over GST control)"
same,binding signal,ELK3,"1.32 fold enrichment (6-mer frequency, TF over GST control)"
same,binding signal,FEV,"1.13 fold enrichment (6-mer frequency, TF over GST control)"
same,binding signal,ETV5,"1.22 fold enrichment (6-mer frequency, TF over GST control)"
same,binding signal,HSF1,"1.73 fold enrichment (6-mer frequency, TF over GST control)"
same,binding signal,SPIC,"1.11 fold enrichment (6-mer frequency, TF over GST control)"
same,binding signal,ELF4,"1.15 fold enrichment (6-mer frequency, TF over GST control)"
same,binding signal,ELK4,"1.17 fold enrichment (6-mer frequency, TF over GST control)"
same,binding signal,ETV2,"1.17 fold enrichment (6-mer frequency, TF over GST control)"
same,binding signal,ELF3,"1.27 fold enrichment (6-mer frequency, TF over GST control)"
same,binding signal,CRX,"2.66 fold enrichment (6-mer frequency, TF over GST control)"
same,binding signal,ETV1,"1.19 fold enrichment (6-mer frequency, TF over GST control)"
